Bioassay records deposited in PubChem BioAssay by National Center for Advancing Translational Sciences (NCATS).
The full list was thinned out, with hits kept by preference.
CHX counter: counter-screen for Shiga toxin inhibitors: cycloheximide protein synthesis inhibition. cell reporter, cycloheximide protein synthesis inhibition counterscreen. max response, %. actives 12% (n = 300,000); in the data active = max response mostly above about 13%, no sharp cut-off; inactive = mostly below about 14%; note: read at 38.3 µM for the half of the compounds with a filed dose; 0% is about no effect
Giardia FBPA inh: inhibitors of Giardia lamblia fructose-1,6-bisphosphate aldolase; purified Giardia FBPA; actives 0.71% (n = 290,000); Potency, µM (highest dose often 59.6 µM), inactives show at the highest dose activity, negative = inhibition, usual class: inhibitors; A8B2U2; note: potency is the fitted concentration of half-maximal effect; % is set by controls: 0 for no effect and ±100 for the full control effect; nearly all actives have a fitted effect of over 55% in size
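40 nM FBPA preincubated 10 min at RT with compound (up to 57.5 uM final), then substrate plus GAPDH/TPI/NAD/arsenate coupling and diaphorase/resazurin added. Fluorescence read after 20 min at RT, 525/598 nm.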
Shiga inhibitor: blocks Shiga toxin action in Vero cells. actives 9.2% (n = 290,000). inhibition, % at 38.7 µM. AID 2315. Vero cells, Shiga toxin protein synthesis inhibition reporter; in the data active = inhibition mostly above about 28%, no sharp cut-off; inactive = mostly below about 43%; note: 0% is about no effect
TbPYK inhibitor: blocks Trypanosoma brucei pyruvate kinase. AID 624173. Potency, µM (highest dose often 76.8 µM), for inactives: top-dose activity, negative = inhibition, actives largely listed as inhibitors. actives 0.12% (n = 410,000). Q57TT1. TbPYK enzyme, Kinase-Glo Plus ATP luminescence, 45 min; note: potency is the fitted concentration of half-maximal effect; % is set by controls: 0 for no effect and ±100 for the full control effect; nearly all actives have a fitted effect of over 50% in size
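Quantitative HTS: titrated library compounds versus trypanosomal pyruvate kinase in TEA buffer (pH 7.2) containing KCl, MgCl2, BSA and Tween-20. Reactions were initiated with ADP, 130 uM final. Kinase-Glo Plus luminescence was read after 45 min at RT.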
RE007 growth inh: less growth of the S. pombe RE007 Vpr strain; AID 651644; actives 0.21% (n = 360,000); S. pombe RE007 Vpr strain, BacTiter-Glo ATP luminescence, 24 h; Potency, µM (titrated, usually from 92.2 µM), for inactives: at the highest dose activity change, negative = less growth, hits mostly inhibitors; active = well fitted falling curve with a large enough effect; inconclusive = small, poorly fitted or top-dose-only effect; inactive = no such curve, though single readings can be large or run the other way; note: potency is the fitted concentration of half-maximal effect; % is set by controls: 0 for no effect and ±100 for the full control effect; nearly all actives have a fitted effect of over 50% in size
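Fission yeast RE007 carrying one integrated HIV-1 vpr copy, seeded at OD 0.01 in PMG+AL medium with 23 nL pinned compound. Grown 24 h at 30 degrees; viability read by BacTiter-Glo luminescence after 5 min.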
LmPK inh: inhibitors of Leishmania mexicana pyruvate kinase; Potency, µM (titrated, usually from 57.5 µM), for inactives: top-dose activity change, negative = inhibition, most hits filed as inhibitors; purified LmPK, Kinase-Glo ATP luminescence, 1 h; AID 1721; actives 0.37% (n = 290,000); note: potency is the fitted concentration of half-maximal effect; % is set by controls: 0 for no effect and ±100 for the full control effect
Target sequence (Q27686 whole entry, looked up): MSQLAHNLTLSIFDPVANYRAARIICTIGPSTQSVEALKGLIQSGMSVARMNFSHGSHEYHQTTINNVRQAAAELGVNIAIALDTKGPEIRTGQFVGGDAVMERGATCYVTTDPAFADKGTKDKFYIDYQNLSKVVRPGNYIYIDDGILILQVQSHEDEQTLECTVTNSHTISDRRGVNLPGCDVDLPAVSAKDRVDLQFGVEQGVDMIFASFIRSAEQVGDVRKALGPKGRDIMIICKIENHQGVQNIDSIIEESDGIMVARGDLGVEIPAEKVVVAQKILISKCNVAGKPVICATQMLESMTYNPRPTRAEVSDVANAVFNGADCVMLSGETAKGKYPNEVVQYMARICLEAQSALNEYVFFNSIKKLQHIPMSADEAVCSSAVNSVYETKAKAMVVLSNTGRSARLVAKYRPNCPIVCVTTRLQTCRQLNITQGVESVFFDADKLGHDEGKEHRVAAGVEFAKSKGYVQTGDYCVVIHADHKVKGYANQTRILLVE
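Purified LmPK (0.1 nM) converted ADP (0.1 mM) to ATP with PEP (0.5 mM) in imidazole buffer pH 7.2 with KCl and MgCl2, 1 h at room temperature. ATP was read by Kinase-Glo luminescence; data normalized to uninhibited and no-enzyme controls.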
* marks the source's active call; other numbers are inactive results; u = inconclusive; x = no result shown; [ ] = remark or other dose. Unless noted, calls come from the whole dose curve; as a rule, active = well fitted curve in the direction sought with a large enough effect; inconclusive = small, poorly fitted or top-dose-only effect, or another doubt; inactive = no such curve, though single readings can be large; an effect the other way counts as inactive or inconclusive.

SMILES	CHX counter	Giardia FBPA inh	Shiga inhibitor	TbPYK inhibitor	RE007 growth inh	LmPK inh
COc1cccc(NC(=O)c2cnn(-c3ccccc3)c2-n2cccc2)c1	x	x	x	0.1%	x	x
Nc1ccc(C(=O)Oc2ccccc2)c(O)c1	x	-10.9%	x	-0.2%	x	x
O=C(Nc1ccc2c(c1)OCO2)c1ccc(COc2ccc3c(c2)CCC3)o1	43.0*	-13.9%	44.6*	-0.2%	-14.7%	-1.3%
CC(=O)Oc1ccc(Cl)cc1/C=C/c1cc(OC(C)=O)c2ccccc2n1	19.8*	-7.4%	33.9*	x	x	-1.3%
Cc1ccc2nc(NC(=O)c3ccccn3)sc2c1	-7.4	u	-11.3	-15.1%	u	-25.3%
CCOC(=O)c1ccc(NC(=O)/C=C/c2cccs2)cc1	46.3*	-8.5%	109.0*	-6.6%	30.1%	-8.7%
Cn1c(=O)c(-c2ccccc2)c(O)c2ccccc21	6.0	-10.2%	-2.1	0.3%	-18.7%	2.5%
CCOC(=O)C1(Cc2ccccc2C)CCCN(C(=O)c2ccnn2C)C1 (stereo not drawn)	8.7	-0.1%	9.1	-4.3%	-5.9%	1.2%
C=CCn1c(SCC(=O)N2CCC(C)CC2)nc2c([nH]c3ccccc32)c1=O	x	x	x	-12.9%	6.2%	x
C(=C\c1ccccc1)/C=N/Nc1nc2ccccc2s1	34.0*	-0.1%	95.2*	2.4%	8.8%	1.8%
O=S(=O)([N-]c1nc2ccccc2nc1-[n+]1ccc(-c2ccncc2)cc1)c1ccccc1	33.6*	0.7%	92.0*	-15.1%	6.6%	1.7%
CCOC(=O)c1cnc2c(-c3ccccc3OC)c(C)nn2c1C	1.3	-2.9%	7.7	0.9%	-21.3%	-0.6%
O=C(NCc1ccc(F)cc1)Nc1cccc(Cl)c1	27.9*	-10.5%	62.4*	-5.0%	-13.9%	-2.1%
N#C/C(=C\c1ccc(OCc2ccc(Cl)cc2Cl)cc1)c1nc2ccccc2[nH]1	x	x	x	7.8%	x	x
CCc1nnc(NC(=O)CSc2nc3c(cc2C#N)CCCC3)s1	35.2*	0.0%	57.9*	-1.5%	2.6%	1.7%
Cc1cc(C)c(NC(=O)CC(=O)c2ccccc2)c(Cl)c1	22.0*	13.5%	64.7*	-2.6%	95.9%	-0.9%
CC(C)(O)C#Cc1ccc(C(=O)NC2CCCCC2)s1	26.7*	-0.3%	74.2*	1.4%	-17.8%	-5.9%
COc1ccc(CNc2ncc(-c3ccc(Cl)cc3)n2C)c(OC)c1OC	-3.4	u	-4.6	-3.3%	-12.0%	-12.5%
CC(C)(C)n1ncc2c(=O)n(CC(=O)NC3CCCCC3)cnc21	34.7*	7.8%	84.8*	2.7%	11.1%	0.6%
Clc1ccccc1OCCCOc1cccc2cccnc12	37.4*	-2.3%	x	-1.8%	-23.4%	4.3%
CCOC(=O)C1CCN(C(=O)/C=C/c2ccc3c(c2)OCO3)CC1	28.7*	4.2%	76.5	-5.0%	-12.5%	2.7%
NNCCc1ccccc1	46.8*	2.2%	110.0*	2.0%	0.6%	-0.5%
COc1ccc(/C=C/C=N/NC(=O)COc2ccc(OC)cc2)cc1	16.9	0.6%	43.1*	1.8%	24.9%	1.7%
COc1cccc(-c2nc3ccccc3s2)c1O	27.3*	-7.8%	64.3	-10.1%	-2.7%	-8.6%
CN(CC(=O)Nc1ccc(F)cc1)C(=O)c1ccc(OCc2cn3ccccc3n2)cc1	x	x	x	-2.8%	-2.3%	x
SMILES	CHX counter	Giardia FBPA inh	Shiga inhibitor	TbPYK inhibitor	RE007 growth inh	LmPK inh
CCOC(=O)Nc1ccc(C(=O)/C=C/c2ccccc2)cc1	21.6*	-10.0%	28.7	-1.9%	0.0%	-4.7%
O=Cc1ccc(OCC(=O)Nc2ccccc2C(F)(F)F)cc1	25.3*	4.9%	0.4	-4.8%	6.1%	-0.7%
CCOC(=O)N/N=C/c1ccc(OC)c(O)c1	32.9*	16.4%	69.3*	1.1%	-21.1%	-0.6%
CCCc1cc(=O)[nH]c(Nc2ccc3c(c2)OCCO3)n1	36.0*	4.9%	42.2*	-5.8%	14.5%	0.6%
Cc1ccnc(NC(=O)CNC(=O)c2ccccc2Br)c1	52.5*	x	53.6*	4.4%	-7.5%	-16.4%
COc1ccc(-c2nc(Cn3c(=O)cc(-c4ccccc4)c4c(C)nn(C)c43)c(C)o2)cc1OC	x	x	x	2.3%	x	x
COc1ccc(C(=O)Nc2ccc(N3CCCC3)cc2)cc1	10.4	-15.8%	11.8	-11.3%	-22.3%	-23.1%
O=C(c1cn(CCOc2ccc(Cl)cc2)c2ccccc12)C1CCCCC1	x	x	x	0.4%	x	x
O=C(CN1CCSc2ccccc21)NCc1ccccc1F	x	x	x	1.6%	x	x
CC(C)(C)C1CCc2nc(NC(=O)Cc3cn4ccsc4n3)sc2C1 (stereo not drawn)	36.6*	4.0%	146.4*	6.9%	6.3%	-1.4%
COc1ccc(/C(N)=N/OC(=O)/C=C/c2ccccc2)cc1	18.8	-3.3%	30.3	-3.6%	-20.2%	-0.4%
Cc1ccc(-c2cc(C(=O)Nc3ccc(SC(F)F)cc3)no2)cc1F	x	x	x	-9.3%	x	x
CC(=O)N=C1SC2CS(=O)(=O)CC2N1Cc1ccc(C)cc1 (stereo not drawn)	-0.8	2.0%	-8.8	1.1%	5.9%	-1.4%
COc1cccc(-c2cc(C(=O)N3CCCc4ccccc43)no2)c1	28.0*	0.5%	46.0*	6.0%	-8.6%	7.0%
Cc1ncc(CO)c(/C=N/NC(=O)c2cc3c(s2)CCCC3)c1O	-5.4	9.9%	-2.1	-2.1%	-6.7%	3.7%
c1ccc(CCCNc2ncnc3nc[nH]c23)cc1	27.1*	-7.9%	36.6	-9.6%	4.5%	-5.2%
CC1(C)CC(=O)c2sc(NC(=O)c3ccco3)nc2C1	32.8*	10.8%	29.2	-1.1%	-21.2%	-8.4%
Cc1ccc(SCCNC(=O)/C=C/c2cccc([N+](=O)[O-])c2)cc1	-0.8	-4.7%	-12.9	5.4%	-12.4%	2.1%
O=C(Nc1c(F)cc(F)cc1Br)c1cc(-c2ccco2)on1	11.7	4.3%	-5.7	-1.4%	-7.1%	-2.0%
CC(NC(=O)c1ccccc1)C(=O)OCC(=O)c1ccc(Br)cc1 (stereo not drawn)	-0.7	0.1%	9.7	-2.2%	-2.9%	-1.7%
Fc1ccccc1Nc1nc2c(s1)CCc1ccccc1-2	72.5*	19.9µM*	85.5*	x	x	-4.6%
Cc1cc(/C=C(\C#N)C(=O)OCC(=O)Nc2ccc(OC(F)F)cc2)c(C)n1CC(C)C	26.2*	-4.0%	32.3	-3.4%	-26.3%	-0.5%
CCN(CC)C(=O)Oc1ccc2c(=O)c(-c3ccccc3)coc2c1	50.3*	-0.9%	84.8*	-10.6%	1.2%	-18.8%
